Activity calls are given as the source filed them. Unless noted, no rule for the calls is given here.
How the values were obtained:
[1] = anti-His antibody binders, primary screen, artefact control for SMM control protein annotation, biochemical, small-molecule microarray, 635 nm fluorescence (AID 1128); details: anti-His Alexa647 antibody binding, higher = more signal;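 also: score merges feature fluorescence with signal-to-noise for each printed compound spot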
[2] = system: Human papillomavirus type 1a E7 protein (residues 1-88); assay: HPV1a E7 small-molecule binders, primary screen, biochemical, small-molecule microarray, residues 1-88, 635 nm (AID 1129); details: small-molecule microarray binding, fluorescence 635 nm; higher = more signal
[3] = target: Focal adhesion kinase 1 (Homo sapiens) (UniProt Q05397); assay: small-molecule microarray binders of FAK, primary screen, biochemical, 635/667 nm fluorescence, BSA, DTT (AID 1130); details: PTK2 binding, 635 nm fluorescence, higher = more signal;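 also: composite of spot emission at 667 nm and signal to noise over triplicate slides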
[4] = system: Fibrinogen (Alexa647-labelled); assay: fibrinogen binders on compound microarrays, profiling panel, artefact control for SMM control-protein annotation, biochemical, small-molecule microarray, 635/667 nm fluorescence (AID 1131); details: fibrinogen-A647 binding fluorescence, higher = more signal;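 also: z-score merges 667 nm fluorescence with per-spot signal-to-noise over triplicate slides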
[5] = target: Follistatin (Homo sapiens) (UniProt P19883); assay: follistatin binders on small-molecule microarrays, primary screen, biochemical, small-molecule microarray, 635/667 nm fluorescence (AID 1132); details: FST binding, 635 nm fluorescence, higher = more signal
[6] = target: Fibroblast growth factor 2 (Homo sapiens) (UniProt P09038); assay: FGF2 binders on small-molecule microarrays, primary screen, biochemical, small-molecule microarray, 635/667 nm fluorescence (AID 1133); details: small-molecule microarray binding, FGF2, fluorescence 635/667; higher = more signal
[7] = mitochondrial membrane potential change in A549 cells, profiling panel, cell-based, JC-1 fluorescence, basal, 24 h, 100 nL (AID 1138); details: higher = more signal;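 also: A549 lung adenocarcinoma cells under basal conditions with no added stimulus; test concentration not given here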
Lefty1 = Lefty1 binders on small-molecule microarrays, primary screen, biochemical, small-molecule microarray, 635/667 nm fluorescence (AID 1139); details: small-molecule microarray binding, fluorescence 635/667; higher = more signal
[8] = system: wheat germ agglutinin (Triticum aestivum), Alexa647-labelled; assay: wheat germ agglutinin binders on compound microarrays, profiling panel, artefact control for SMM control-protein annotation, biochemical, small-molecule microarray, 635/667 nm fluorescence (AID 1140); details: WGA-A647 binding, 635 nm fluorescence, higher = more signal;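 also: score merges 667 nm feature emission with signal to noise over triplicate slides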
[9] = target: Luciferin 4-monooxygenase (Photinus pyralis) (UniProt P08659); assay: firefly luciferase enzyme inhibitors, primary screen, biochemical, luminescence, purified enzyme, 2006 set (AID 1141); details: SteadyGlo luminescence, 30 min, higher = more signal, called active from +8 up or from −8 down;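 also: cell-free assay with purified firefly luciferase at 100 ng per well in PBS; test concentration not given here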
[10] = system: Wnt5a (protein binding on small-molecule microarray); assay: Wnt5a binders on small-molecule microarray, primary screen, biophysical, 635/667 nm fluorescence (AID 1142); details: 635 nm fluorescence, higher = more signal;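 also: fluorescence read at 667 nm with signal to noise per printed feature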
[11] = cell viability in Huh7 cells, primary screen, cytotoxicity control for HCV replication inhibitor project, CellTiter-Glo luminescence, basal, 48 h (AID 1143); details: Huh7 HCV replicon, higher = more signal, called active from +8 up or from −8 down;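 also: Huh7 hepatoma cells carrying a hepatitis C replication reporter with no stimulus; test concentration not given here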
[12] = P. aeruginosa biofilm formation inhibitors, primary screen, PAO1 strain, BacTiter-Glo luminescence, LB-PBS (AID 1144); details: 12 h, higher = more signal
[13] = CREB reporter modulators without forskolin, primary screen, cell-based, PC12, CRE-LacZ reporter, unstimulated (AID 1145); details: no forskolin, luminescence, 4.5 h, higher = more signal, called active from +8 up or from −8 down
[14] = CREB reporter modulators under forskolin, primary screen, cell-based, PC12, CRE-LacZ reporter, forskolin-stimulated (AID 1146); details: luminescence, 4.5 h, higher = more signal, called active from +8 up or from −8 down;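 also: PC12 cells with 6xCRE LacZ reporter stimulated by forskolin 10 µM; beta-galactosidase reporter signal reflecting CREB driven transcription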
[15] = target: Streptavidin (Streptomyces avidinii) (UniProt P22629); assay: streptavidin binders on small-molecule microarray, primary screen, artefact control for SMM compound annotation, biophysical, 635/667 nm fluorescence (AID 1147); details: streptavidin binding, higher = more signal;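 also: signal reflects streptavidin binding to arrayed compounds as a control protein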
[16] = small-molecule binders of probe aInhba, primary screen, biochemical, small-molecule microarray, 635/667 nm fluorescence (AID 1148); details: higher = more signal;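 also: score merges 667nm spot fluorescence with signal-to-noise for antibody binding to printed compounds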
Torsin-1A (Homo sapiens) [17] = target: Torsin-1A (Homo sapiens) (UniProt O14656); assay: torsin A binders from cell lysate, primary screen, small-molecule microarray, wild-type, 635/667 nm (AID 1149); details: COS7 hTOR1A-WT lysate, 635 nm fluorescence, higher = more signal
Torsin-1A (Homo sapiens) [18] = target: Torsin-1A (Homo sapiens) (UniProt O14656); assay: small-molecule binders of mutant TOR1A in lysate, primary screen, cell lysate, small-molecule microarray, COS7 lysate, 635/667 nm fluorescence (AID 1150); details: COS7 hTOR1A mutant lysate, 635 nm fluorescence, higher = more signal;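 also: score pools 667 nm emission and signal to noise measuring lysate protein binding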
[19] = system: Sonic hedgehog protein (Shh); assay: small-molecule binders of Shh protein, primary screen, biochemical, small-molecule microarray, 635/667 nm fluorescence (AID 1151); details: small-molecule microarray binding, 635 nm fluorescence; higher = more signal;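 also: Shh protein binding to compounds spotted on small-molecule microarray slides; score combines spot fluorescence intensity with signal-to-noise across triplicate slides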

Chain of Torsin-1A (Homo sapiens) (O14656 whole entry, looked up): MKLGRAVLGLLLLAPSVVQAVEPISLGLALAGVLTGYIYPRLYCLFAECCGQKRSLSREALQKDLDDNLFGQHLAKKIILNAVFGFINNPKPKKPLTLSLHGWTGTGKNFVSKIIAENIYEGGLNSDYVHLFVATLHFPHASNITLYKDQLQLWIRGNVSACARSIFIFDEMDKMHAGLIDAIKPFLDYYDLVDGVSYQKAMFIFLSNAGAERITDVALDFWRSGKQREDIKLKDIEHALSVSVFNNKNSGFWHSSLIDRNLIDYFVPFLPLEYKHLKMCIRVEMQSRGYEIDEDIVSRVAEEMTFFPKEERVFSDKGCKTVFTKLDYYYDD
Chain of Follistatin (Homo sapiens) (P19883 whole entry, looked up): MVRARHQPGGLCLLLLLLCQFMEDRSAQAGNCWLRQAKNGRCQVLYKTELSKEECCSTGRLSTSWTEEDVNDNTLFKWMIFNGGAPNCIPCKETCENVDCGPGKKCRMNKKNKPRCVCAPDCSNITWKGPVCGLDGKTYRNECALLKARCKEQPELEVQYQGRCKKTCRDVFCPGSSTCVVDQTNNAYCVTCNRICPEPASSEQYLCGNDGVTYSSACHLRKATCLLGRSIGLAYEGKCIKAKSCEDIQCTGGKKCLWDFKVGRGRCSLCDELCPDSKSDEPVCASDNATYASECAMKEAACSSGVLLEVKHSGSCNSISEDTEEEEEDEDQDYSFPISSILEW
Chain of Fibroblast growth factor 2 (Homo sapiens) (P09038 whole entry, looked up): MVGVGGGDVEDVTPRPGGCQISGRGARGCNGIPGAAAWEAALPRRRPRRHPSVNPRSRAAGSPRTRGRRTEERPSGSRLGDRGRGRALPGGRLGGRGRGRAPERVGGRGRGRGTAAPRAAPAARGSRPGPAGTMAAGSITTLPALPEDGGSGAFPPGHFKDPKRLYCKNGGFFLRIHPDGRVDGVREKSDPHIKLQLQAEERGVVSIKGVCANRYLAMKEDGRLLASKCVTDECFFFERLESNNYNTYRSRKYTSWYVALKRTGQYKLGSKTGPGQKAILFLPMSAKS
Chain of Luciferin 4-monooxygenase (Photinus pyralis) (P08659 whole entry, looked up): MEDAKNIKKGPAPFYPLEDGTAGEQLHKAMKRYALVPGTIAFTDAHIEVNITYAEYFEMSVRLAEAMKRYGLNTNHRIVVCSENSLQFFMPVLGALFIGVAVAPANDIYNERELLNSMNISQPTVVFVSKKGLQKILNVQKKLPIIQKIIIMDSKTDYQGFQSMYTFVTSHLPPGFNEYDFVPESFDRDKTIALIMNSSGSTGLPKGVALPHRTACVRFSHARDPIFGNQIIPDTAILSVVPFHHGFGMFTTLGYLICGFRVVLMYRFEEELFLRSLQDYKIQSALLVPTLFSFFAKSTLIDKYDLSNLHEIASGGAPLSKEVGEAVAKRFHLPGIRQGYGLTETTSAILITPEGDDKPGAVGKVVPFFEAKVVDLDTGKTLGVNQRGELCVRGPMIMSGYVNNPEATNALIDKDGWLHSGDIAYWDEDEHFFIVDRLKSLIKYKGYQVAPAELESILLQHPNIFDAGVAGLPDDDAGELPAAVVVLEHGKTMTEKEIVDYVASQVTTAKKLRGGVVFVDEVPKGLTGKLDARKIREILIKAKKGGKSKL
Chain of Streptavidin (Streptomyces avidinii) (P22629 whole entry, looked up): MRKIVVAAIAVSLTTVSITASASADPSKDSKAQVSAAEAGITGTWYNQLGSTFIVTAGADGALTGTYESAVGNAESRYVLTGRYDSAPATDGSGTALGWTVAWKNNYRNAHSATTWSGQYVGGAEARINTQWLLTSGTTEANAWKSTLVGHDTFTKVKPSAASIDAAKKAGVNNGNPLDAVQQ
Chain of Focal adhesion kinase 1 (Homo sapiens) (Q05397 whole entry, looked up): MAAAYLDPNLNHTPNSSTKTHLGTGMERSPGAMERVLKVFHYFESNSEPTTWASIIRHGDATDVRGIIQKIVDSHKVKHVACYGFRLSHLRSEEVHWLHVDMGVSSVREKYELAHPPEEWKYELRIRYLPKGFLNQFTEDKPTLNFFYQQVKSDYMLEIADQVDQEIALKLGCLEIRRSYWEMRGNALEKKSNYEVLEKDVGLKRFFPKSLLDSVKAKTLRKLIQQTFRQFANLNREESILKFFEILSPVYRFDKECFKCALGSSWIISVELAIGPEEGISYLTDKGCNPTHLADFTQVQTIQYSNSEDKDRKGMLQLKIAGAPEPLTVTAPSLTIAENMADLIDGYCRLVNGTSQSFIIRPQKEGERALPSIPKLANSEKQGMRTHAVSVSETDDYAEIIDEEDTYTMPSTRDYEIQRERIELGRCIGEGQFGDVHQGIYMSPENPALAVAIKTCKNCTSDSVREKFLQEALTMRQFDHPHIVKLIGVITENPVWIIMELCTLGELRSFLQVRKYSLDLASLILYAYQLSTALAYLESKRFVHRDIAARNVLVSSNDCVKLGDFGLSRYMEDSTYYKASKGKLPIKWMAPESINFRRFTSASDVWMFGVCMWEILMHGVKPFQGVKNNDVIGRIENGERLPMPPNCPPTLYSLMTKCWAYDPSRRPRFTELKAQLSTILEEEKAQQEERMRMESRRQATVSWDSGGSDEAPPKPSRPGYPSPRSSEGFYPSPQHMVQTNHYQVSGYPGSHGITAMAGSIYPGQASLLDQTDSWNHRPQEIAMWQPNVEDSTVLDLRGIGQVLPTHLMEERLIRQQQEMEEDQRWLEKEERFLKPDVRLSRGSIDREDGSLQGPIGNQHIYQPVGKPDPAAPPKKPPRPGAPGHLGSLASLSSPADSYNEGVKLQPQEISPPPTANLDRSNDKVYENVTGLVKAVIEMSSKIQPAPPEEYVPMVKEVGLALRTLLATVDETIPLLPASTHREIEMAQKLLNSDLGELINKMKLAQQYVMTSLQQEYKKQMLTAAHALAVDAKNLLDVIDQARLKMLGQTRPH

Compound	composite z-score [1]	composite z-score [2]	composite z-score [3]	composite z-score [4]	composite z-score [5]	composite z-score [6]	z-score [7]	composite z-score (Lefty1)	composite z-score [8]	z-score [9]	composite z-score [10]	z-score [11]	z-score [12]	z-score [13]	z-score [14]	composite z-score [15]	composite z-score [16]	composite z-score (Torsin-1A (Homo sapiens) [17])	composite z-score (Torsin-1A (Homo sapiens) [18])	composite z-score [19]
COc1ccc([Si](C)(C)[C@H]2[C@H](CCO)O[C@@]3(C(=O)N(Cc4cccc(N5C(=O)COc6ccccc65)c4)c4ccccc43)[C@@H]2C)cc1	0.354	-0.0131	-0.0804	0.0563	0.196	-0.032	1.17	-0.236	0.715	-1.17 (inactive)	-0.285	-6.25 (inactive)	-1.83 (inactive)	2.41 (inactive)	-1.52 (inactive)	0.174	-0.128	-0.451	-0.298	0.419
COC(=O)c1ccc([C@H](NC(=O)c2ccco2)[C@]2(C)C[C@H]2C2CCCCC2)cc1	-0.162	-0.678	-0.59	-0.293	-0.633	-1.11	-0.573	-1.58	0.638	1.34 (inactive)	0.0108	-2.84 (inactive)	-0.635 (inactive)	-0.368 (inactive)	0.898 (inactive)	0.689	0.0659	-2.21	-0.568	-1.21
CN1C(=O)C2C=CC(C(O)COCc3ccccc3)N(N(c3ccccc3)c3ccccc3)C2C1=O (stereo not given)	0.087	1.19	0.75	0.56	0.265	-0.483	1.12	0.216	0.508	-1.06 (inactive)	0.124	-0.423 (inactive)	-0.761 (inactive)	-0.326 (inactive)	-0.637 (inactive)	0.369	0.0464	0.346	0.231	-0.386
COC(=O)c1c(CC[C@@H](CO)NC(=O)N[C@H](Cn2cc(C3(O)CCCCC3)nn2)C(C)C)oc(C(C)=O)c1C(=O)OC	1.56	0.737	-0.0722	0.627	1.23	1.26	0.131	1.23	0.947	-0.0595 (inactive)	0.359	-2.81 (inactive)	-0.875 (inactive)	1.34 (inactive)	-1.13 (inactive)	1.31	-0.0523	0.881	0.756	1.59
COCCOC(=O)N1C(=O)[C@@]2(c3cc(C#Cc4ccc(OC)cc4)ccc31)[C@H](c1ccccc1OCCO)N1[C@H](c3ccccc3)[C@H](c3ccccc3)OC(=O)[C@H]1[C@@H]2C(=O)N1CCCCCCC1	0.623	1.2	0.701	-0.183	1.51	1.73	-0.775	1.23	1.33	-0.246 (inactive)	1.28	-4.35 (inactive)	-2.23 (inactive)	-1.42 (inactive)	-0.693 (inactive)	2.64	1.56	2.72	2.09	2.04
O=C1NC(=O)C2C1C=CC(C(O)c1c(F)cccc1Cl)N2Nc1ccc(Cl)cc1Cl (stereo not given)	1.23	1.2	1.6	0.296	-0.0649	-0.891	-1.15	-0.507	1.31	0.231 (inactive)	0.275	-1.37 (inactive)	-0.159 (inactive)	0.632 (inactive)	-0.524 (inactive)	1.23	0.414	0.465	1.27	-0.854
C[C@]1(C(=O)NC2CC2)c2ccccc2C(=O)N(Cc2ccccc2)[C@H]1c1ccc(CO)cc1	-1.12	-1.29	0.874	-2.17	-0.271	-0.517	-0.153	-1.5	-1.15	-0.347 (inactive)	-0.228	-4.5 (inactive)	-0.483 (inactive)	0.0279 (inactive)	-0.957 (inactive)	-0.854	0.0028	0.249	-0.489	-1.3
C[C@H]1NC(=O)[C@@]23C(=O)N[C@@H](Cc4ccccc4)C2[C@H](C)[C@@]2(C)O[C@H]2C3/C=C/C/C=C\CNC(=O)[C@H](Cc2ccccc2)NC1=O (stereo not given in full)	0.624	-0.0861	-0.219	0.617	0.884	0.811	-0.0755	0.942	0.404	-0.203 (inactive)	0.0319	-0.945 (inactive)	-0.773 (inactive)	-0.508 (inactive)	-0.0421 (inactive)	-0.178	-0.0963	-0.2	0.113	1.63
COCCOC(=O)N1C(=O)[C@@]2(c3cc(C#Cc4ccc(OC)cc4)ccc31)[C@H](C(=O)Nc1nc3ccccc3s1)[C@H]1C(=O)O[C@H](c3ccccc3)[C@H](c3ccccc3)N1[C@@H]2c1ccc(O)cc1	-0.0507	1.13	0.0931	0.965	1.29	1.09	-2.26	1.18	0.927	-0.0504 (inactive)	0.472	-3.43 (inactive)	-1.8 (inactive)	-1.83 (inactive)	0.673 (inactive)	0.768	0.266	0.198	0.811	1.91
